# Active and inactive are the calls of the source.
# Assays:
# [1] = compounds binding Alexa647 anti-His antibody – biochemical, small-molecule microarray, 635 nm fluorescence, artefact control for SMM control protein annotation, primary screen (AID 1128); details: higher = more signal;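 also: score merges feature fluorescence with signal-to-noise for each printed compound spot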
# [2] = system: Human papillomavirus type 1a E7 protein (residues 1-88); assay: HPV1a E7 small-molecule binders, primary screen, biochemical, small-molecule microarray, residues 1-88, 635 nm (AID 1129); details: small-molecule microarray binding, fluorescence 635 nm; higher = more signal
# [3] = biological target: Focal adhesion kinase 1 (Homo sapiens) (UniProt Q05397); assay: PTK2 protein binding on printed compound slides – biochemical, small-molecule microarray, 635/667 nm fluorescence, BSA, DTT, primary screen (AID 1130); details: 635 nm fluorescence, higher = more signal;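 also: composite of spot emission at 667 nm and signal to noise over triplicate slides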
# [4] = system: Fibrinogen (Alexa647-labelled); assay: Alexa647-fibrinogen binding to printed small molecules – biochemical, small-molecule microarray, 635/667 nm fluorescence, artefact control for SMM control-protein annotation, profiling panel (AID 1131); details: fibrinogen-A647 binding fluorescence, higher = more signal;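 also: z-score merges 667 nm fluorescence with per-spot signal-to-noise over triplicate slides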
# [5] = biological target: Follistatin (Homo sapiens) (UniProt P19883); assay: FST protein binding to printed compounds – biochemical, small-molecule microarray, 635/667 nm fluorescence, primary screen (AID 1132); details: 635 nm fluorescence, higher = more signal
# [6] = biological target: Fibroblast growth factor 2 (Homo sapiens) (UniProt P09038); assay: basic fibroblast growth factor binding to printed compounds – biochemical, small-molecule microarray, 635/667 nm fluorescence, primary screen (AID 1133); details: FGF2, fluorescence 635/667, higher = more signal
# [7] = JC-1 mitochondrial potential readout, lung cancer cells – cell-based, A549, JC-1 fluorescence, basal, 24 h, 100 nL, profiling panel (AID 1138); details: higher = more signal;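 also: A549 lung adenocarcinoma cells under basal conditions with no added stimulus; test concentration not given here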
# [8] = system: Lefty1; assay: Lefty1 protein binding to printed compounds – biochemical, small-molecule microarray, 635/667 nm fluorescence, primary screen (AID 1139); details: fluorescence 635/667, higher = more signal
# [9] = system: wheat germ agglutinin (Triticum aestivum), Alexa647-labelled; assay: Alexa647-WGA lectin binding to printed small molecules – biochemical, small-molecule microarray, 635/667 nm fluorescence, artefact control for SMM control-protein annotation, profiling panel (AID 1140); details: WGA-A647 binding, 635 nm fluorescence, higher = more signal;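 also: score merges 667 nm feature emission with signal to noise over triplicate slides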
# [10] = biological target: Luciferin 4-monooxygenase (Photinus pyralis) (UniProt P08659); assay: inhibition of purified Photinus pyralis luciferase – biochemical, luminescence, purified enzyme, 2006 set, primary screen (AID 1141); details: purified firefly luciferase, SteadyGlo luminescence, 30 min; higher = more signal, called active from +8 up or from −8 down;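 also: cell-free assay with purified firefly luciferase at 100 ng per well in PBS; test concentration not given here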
# Sequence of Luciferin 4-monooxygenase (Photinus pyralis) (P08659 whole entry, looked up): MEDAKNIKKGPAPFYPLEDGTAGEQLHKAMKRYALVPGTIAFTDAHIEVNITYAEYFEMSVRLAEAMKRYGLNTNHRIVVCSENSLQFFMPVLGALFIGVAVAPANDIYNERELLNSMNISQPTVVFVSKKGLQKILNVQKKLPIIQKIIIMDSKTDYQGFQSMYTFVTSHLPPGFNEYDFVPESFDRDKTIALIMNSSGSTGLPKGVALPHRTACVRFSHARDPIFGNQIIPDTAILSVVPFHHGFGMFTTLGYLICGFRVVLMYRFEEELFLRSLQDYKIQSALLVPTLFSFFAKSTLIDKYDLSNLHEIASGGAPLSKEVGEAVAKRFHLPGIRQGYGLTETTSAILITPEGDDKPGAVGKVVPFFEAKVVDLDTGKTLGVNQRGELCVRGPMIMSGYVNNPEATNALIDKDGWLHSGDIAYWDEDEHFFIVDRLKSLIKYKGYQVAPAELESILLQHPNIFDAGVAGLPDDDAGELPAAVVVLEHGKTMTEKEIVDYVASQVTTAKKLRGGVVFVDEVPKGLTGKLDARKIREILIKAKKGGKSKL
# Sequence of Fibroblast growth factor 2 (Homo sapiens) (P09038 whole entry, looked up): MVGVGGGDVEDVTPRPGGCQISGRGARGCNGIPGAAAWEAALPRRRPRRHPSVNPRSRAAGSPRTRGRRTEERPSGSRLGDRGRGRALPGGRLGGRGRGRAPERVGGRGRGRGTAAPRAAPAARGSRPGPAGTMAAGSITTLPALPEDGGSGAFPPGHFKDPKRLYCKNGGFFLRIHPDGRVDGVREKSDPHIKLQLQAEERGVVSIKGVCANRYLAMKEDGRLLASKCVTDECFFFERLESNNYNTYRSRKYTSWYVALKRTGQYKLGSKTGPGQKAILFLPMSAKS
# Sequence of Follistatin (Homo sapiens) (P19883 whole entry, looked up): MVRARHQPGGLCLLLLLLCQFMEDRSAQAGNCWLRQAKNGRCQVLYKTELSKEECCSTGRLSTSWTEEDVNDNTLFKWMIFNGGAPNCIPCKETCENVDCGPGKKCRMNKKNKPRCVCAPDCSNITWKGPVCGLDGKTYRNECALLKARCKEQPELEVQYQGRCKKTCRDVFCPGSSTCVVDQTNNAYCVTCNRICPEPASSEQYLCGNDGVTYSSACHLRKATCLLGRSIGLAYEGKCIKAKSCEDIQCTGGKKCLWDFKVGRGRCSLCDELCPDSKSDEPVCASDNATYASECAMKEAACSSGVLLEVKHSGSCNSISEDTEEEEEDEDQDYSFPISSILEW
# Sequence of Focal adhesion kinase 1 (Homo sapiens) (Q05397 whole entry, looked up): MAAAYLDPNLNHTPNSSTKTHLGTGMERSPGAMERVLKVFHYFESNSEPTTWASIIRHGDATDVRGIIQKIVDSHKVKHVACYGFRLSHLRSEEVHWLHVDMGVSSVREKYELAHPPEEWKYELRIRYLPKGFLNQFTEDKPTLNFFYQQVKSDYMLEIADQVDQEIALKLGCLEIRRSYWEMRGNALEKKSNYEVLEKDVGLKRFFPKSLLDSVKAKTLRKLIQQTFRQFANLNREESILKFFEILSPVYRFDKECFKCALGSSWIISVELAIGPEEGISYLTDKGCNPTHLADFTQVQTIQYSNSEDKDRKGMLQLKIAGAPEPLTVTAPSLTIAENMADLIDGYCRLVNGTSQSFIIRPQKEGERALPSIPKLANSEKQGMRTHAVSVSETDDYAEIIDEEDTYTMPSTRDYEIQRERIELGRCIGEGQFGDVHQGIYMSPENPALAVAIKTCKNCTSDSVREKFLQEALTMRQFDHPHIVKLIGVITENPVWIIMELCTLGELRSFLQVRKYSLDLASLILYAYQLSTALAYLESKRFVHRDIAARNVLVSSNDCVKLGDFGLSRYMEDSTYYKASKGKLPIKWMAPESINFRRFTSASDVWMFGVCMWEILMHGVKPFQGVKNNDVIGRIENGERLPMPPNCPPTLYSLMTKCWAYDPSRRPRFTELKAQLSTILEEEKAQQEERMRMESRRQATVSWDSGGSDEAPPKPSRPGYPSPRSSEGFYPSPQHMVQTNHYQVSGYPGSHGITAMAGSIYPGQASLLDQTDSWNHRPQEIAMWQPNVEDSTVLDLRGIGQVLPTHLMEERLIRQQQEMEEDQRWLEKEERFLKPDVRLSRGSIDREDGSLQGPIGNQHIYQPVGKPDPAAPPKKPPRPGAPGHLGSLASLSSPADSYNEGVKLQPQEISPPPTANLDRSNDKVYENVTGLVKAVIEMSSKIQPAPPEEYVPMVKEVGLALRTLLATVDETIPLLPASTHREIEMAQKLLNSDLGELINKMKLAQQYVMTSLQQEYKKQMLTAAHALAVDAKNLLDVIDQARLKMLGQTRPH
SMILES,composite z-score [1],composite z-score [2],composite z-score [3],composite z-score [4],composite z-score [5],composite z-score [6],z-score [7],composite z-score [8],composite z-score [9],z-score [10]
CC1O[C@H]2C3=C(C(=O)[C@@H]4O[C@@H]4[C@H]3O)[C@@H]1C1[C@@H](C)OC=C3[C@H](O)C4O[C@@H]4C(=NOCc4ccccc4)[C@]312 (stereo not given in full),0.331,-0.492,-0.0962,-1.18,-0.117,0.468,0.476,0.16,-0.911,-0.399 (inactive)
COC(=O)CC=C[C@@H](C)[C@@H](C=NO[C@H](C)c1cn([C@@H]2COC[C@H]2O)nn1)NS(=O)(=O)c1ccc(C)cc1,1.41,-0.0194,-0.217,0.533,1.08,0.845,0.109,1.26,0.521,0.316 (inactive)
CC(C)=CCCC(C)=CCON=C1C[C@@H](O)[C@@H](O)[C@@H]2[C@@H]3C(=O)N(C4CCCCC4)C(=O)[C@@H]3CC[C@@H]12,-0.216,0.0286,0.0165,-0.229,0.831,0.417,-0.64,0.791,-0.0783,0.335 (inactive)
O=C(NN=C1C[C@@H](O)[C@@H](O)[C@@H]2[C@@H]3C(=O)N(C[C@@H]4CCCO4)C(=O)[C@@H]3CC[C@@H]12)OCc1ccccc1,-0.391,-0.645,-0.345,-0.545,0.5,0.23,0.49,0.305,-0.248,-0.827 (inactive)
CC(C)CON=C1C[C@@H](O)[C@@H](O)[C@@H]2[C@@H]3C(=O)N(C4CCCCC4)C(=O)[C@@H]3CC[C@H]12,0.55,0.666,0.005,0.657,0.346,0.781,0.246,0.837,0.812,-0.266 (inactive)
Cn1c(=O)n2n(c1=O)[C@H]1[C@H](O)[C@@H]3O[C@@H]3C(=O)[C@H]1CC2,-0.0542,0.827,-0.515,0.289,0.537,0.348,-0.572,0.455,0.138,-0.28 (inactive)
C[C@@H](c1ccccc1)N1C(=O)[C@H]2[C@H]3[C@H](O)[C@H](O)CC(=NO[C@@H]4O[C@H](CO)[C@@H](O)[C@H](O)[C@H]4O)[C@H]3CC[C@H]2C1=O,0.746,0.76,-0.0492,0.318,0.656,0.444,0.296,0.554,0.0795,0.491 (inactive)
CC[C@@H](c1ccccc1)n1c(=O)n2n(c1=O)[C@H]1[C@H](O)[C@@H]3O[C@@H]3C(=NOC[C@@H](O)COCc3ccco3)[C@H]1CC2,-0.74,-0.629,0.587,-1.9,0.361,0.167,-0.0823,0.389,0.534,-0.47 (inactive)
CO[C@@H]1COC(=O)[C@@H](C)NC(=O)CC=C[C@@H](C)[C@H](NS(=O)(=O)c2ccc(C)cc2)COC(=O)[C@H](C)NC(=O)CC=C[C@H]1C,-0.0135,-0.693,-0.0691,-0.965,0.848,0.0303,1.07,0.895,-0.694,-1.15 (inactive)
CCC=CCCC(OC(=O)c1ccc(Br)cc1)C1=CCCCC1=O (stereo not given),0.164,1.17,0.408,-0.997,1.11,0.584,-0.158,0.876,0.485,0.0771 (inactive)
CCOC(=O)C1=NO[C@]2(C=C(Br)C3(OCCCO3)[C@H]3O[C@H]32)C1,-0.765,-0.57,-0.428,0.185,-0.599,-0.285,-0.242,-0.168,0.513,0.163 (inactive)
CON=C1[C@H]2CCn3c(=O)n(-c4ccccc4)c(=O)n3[C@H]2[C@H](O)[C@@H]2O[C@H]12,1.95,0.574,0.295,0.148,0.743,0.986,0.758,0.695,0.168,-2.49 (inactive)
CC(CCN1CCCCc2nc(C)c(C)cc21)=NOC[C@@H](O)COCc1ccco1,0.111,-0.91,0.0817,-0.426,1.42,1.98,0.143,1.68,-0.466,0.357 (inactive)
Cc1cc2c(nc1C)CCCCN2CC(C)ON=C[C@@H](C)[C@H](OCc1ccccc1)C(C)C (stereo not given in full),1.92,-0.598,-0.69,-2.1,-1.88,-1.78,-1.26,-0.913,-0.765,-0.29 (inactive)
CCOC(=O)[C@H](CC(C)C)NC(=O)CCC1CC(OC(=O)NCc2cccc3ccccc23)CC2(CCCC(COC(=O)NCCOc3ccccc3)O2)O1 (stereo not given in full),0.907,1.15,0.0968,0.959,0.776,0.373,1.07,0.741,0.537,0.546 (inactive)
CO[C@@H]1C=CCC(=O)N[C@@H](C)C(=O)OC[C@@H](OC)[C@H](C)CCCC(=O)OC[C@H]1C,2.07,-1.64,-0.195,-1.64,1.39,0.343,-0.393,1.37,-0.268,1.13 (inactive)
